High-throughput results from PubChem BioAssay.
KB-V1 cytotox: KB-V1 MDR subline cytotoxicity. KB-V1 MDR cells viability, CellTiter-Glo, 72 h. Potency, µM (highest dose often 46.1 µM), hits mostly cytotoxic. actives 3.4% (n = 400,000); also: nearly all actives have a fitted effect of over 60% in size
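Luminescent ATP read-out (CellTiter-Glo, 10 min) measures survival of drug-selected KB-V1 MDR cells after 72 h, 37 degrees C compound exposure. Medium: phenol-red-free DMEM, 10% FBS. Values from fitted concentration-response curves.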
HT1080NT lethal: kills 2HG-producing HT-1080-NT fibrosarcoma cells; HT-1080-NT fibrosarcoma viability, CellTiter-Glo ATP luminescence, 48 h; AID 686970; actives 1.6% (n = 360,000); Potency, µM (highest dose often 46.1 µM), hits mostly cytotoxic;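 also: NT is the 2HG producing partner of a matched IDH1 knockdown line; nearly all actives have a fitted effect of over 55% in size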
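Read-out is CellTiter-Glo luminescence after 10 minutes at room temperature, following 48 hours' compound treatment of HT-1080-NT cells (750 cells/well, RPMI, 5% FBS, 37 degrees C).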
MCF10A rereplic: DNA re-replication induction in MCF 10a cells; Potency, µM (highest dose often 46.1 µM), usual class: activators; MCF 10A DNA re-replication, Hoechst nuclear intensity, 48 h; actives 2.9% (n = 350,000); also: nearly all actives have a fitted effect of over 50% in size
HT1080 IDH1KD tx: HT-1080 IDH1 knockdown cell toxicity (counter line) | HT-1080 IDH1 knockdown viability, ATP luminescence, 48 h | Potency, µM (series often up to 46.1 µM), usual class: cytotoxic | actives 2% (n = 360,000)
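Knockdown cells (IDH1KD HT-1080) received compounds 2 h after plating at 750 cells/well and were kept 48 h at 37 °C in 5% FBS RPMI. A CellTiter-Glo luminescence read gave % activity for curve fitting.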
KB-3-1 cytotox: KB-3-1 parental cell cytotoxicity; Potency, µM (top dose mostly 46.1 µM), most hits filed as cytotoxic; actives 1.4% (n = 400,000); KB-3-1 viability, CellTiter-Glo ATP luminescence, 72 h; also: nearly all actives have a fitted effect of over 60% in size
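Cells are dispensed, compounds pinned in, plates held at 37 °C for 72 h, then CellTiter-Glo is added and luminescence read after 10 minutes. Cell line: parental KB-3-1 in phenol-red-free DMEM, 10% FBS.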
SW480 rerep: DNA re-replication induction in SW480 cells | SW480 DNA re-replication, Hoechst DNA content imaging, 48 h | AID 624297 | Potency, µM (highest dose often 46.1 µM), usual class: activators | actives 1.8% (n = 340,000); also: nearly all actives have a fitted effect of over 55% in size
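Compounds, transferred as 23 nL by pin tool, were incubated with cells for 48 hr; DNA content per nucleus was then quantified by Hoechst staining and fluorescence plate imaging.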
Large screens that a line does not name were inactive. Most compounds without a hit are left out; they make up all but 7.9% or so of the library. Calls follow the shape of the dose curve; as a rule, active = well fitted curve in the direction sought with a large enough effect; inconclusive = small, poorly fitted or top-dose-only effect, or another doubt; inactive = no such curve, though single readings can be large; an effect the other way counts as inactive or inconclusive.

CC(C)(C)OC(=O)N1CCC(c2c(C(=O)NCc3ccccc3)cnn2-c2cccc(F)c2)CC1	none (no result: HT1080NT lethal, MCF10A rereplic, HT1080 IDH1KD tx, SW480 rerep)
COc1ccccc1N(C)S(=O)(=O)c1ccc(C)c(C(=O)NC(C)c2ccccn2)c1 (centres undefined)	KB-V1 cytotox 9.2µM
O=C(NCc1ccco1)c1ccc(-c2ccc(F)c(F)c2)c2ccoc12	none (no result: MCF10A rereplic, SW480 rerep)
O=C(Cn1ncc(Cl)c(Cl)c1=O)N1CCc2ccccc21	KB-V1 cytotox inconclusive, HT1080NT lethal 4.6µM, MCF10A rereplic 10µM, HT1080 IDH1KD tx 2.9µM, KB-3-1 cytotox inconclusive
CC(=O)OCn1ncc(N2CCOCC2)c(Br)c1=O	none
COC(=O)c1c(NC(=O)CSc2ncn[nH]2)sc(C)c1C	KB-V1 cytotox 21µM
Cc1cc(C)c2c(n1)sc1c(=O)n(-c3ccccc3C(F)(F)F)nnc12	KB-3-1 cytotox inconclusive (no result: HT1080NT lethal, MCF10A rereplic, HT1080 IDH1KD tx, SW480 rerep)
CC1CCN(C(=O)CN(C)S(=O)(=O)c2cccc3nsnc23)CC1	KB-V1 cytotox 23µM
CCc1ccc(NC(=O)C2CCN(c3ccc(Sc4ccc(C)cc4)nn3)CC2)cc1	none (no result: HT1080NT lethal, MCF10A rereplic, HT1080 IDH1KD tx, SW480 rerep)
O=C(NNc1cc(C(F)(F)F)nc2ccccc12)Nc1cccc(Cl)c1	HT1080NT lethal inconclusive, MCF10A rereplic inconclusive, HT1080 IDH1KD tx 20.6µM
CC(C)Cc1ccc(C(C)C(=O)Nc2ccccc2O)cc1 (centres undefined)	KB-V1 cytotox inconclusive, HT1080NT lethal 3.66µM, HT1080 IDH1KD tx 23.1µM, KB-3-1 cytotox 20.6µM
CC1(C(=O)NCCC(F)(F)F)Cc2c(-c3cccc(C(F)(F)F)c3)ccnc2O1 (centres undefined)	KB-V1 cytotox inconclusive, HT1080NT lethal 21µM, HT1080 IDH1KD tx 5.8µM, KB-3-1 cytotox inconclusive (no result: MCF10A rereplic, SW480 rerep)
Cc1[nH]c2ccccc2c1C(c1ccccn1)N1CCC(C(N)=O)CC1 (centres undefined)	MCF10A rereplic inconclusive, KB-3-1 cytotox inconclusive
Cc1ccc([C@@H]2CC(=O)[C@@H]3CN(S(=O)(=O)c4ccc(C)cc4)[C@H](c4ccccc4)C[C@@H]3N2S(=O)(=O)c2ccc(C)cc2)cc1	none (no result: MCF10A rereplic, SW480 rerep)
CCC(=O)N1CCN(c2ccc(NC(=O)c3ccc([N+](=O)[O-])o3)cc2Cl)CC1	HT1080NT lethal 12µM, MCF10A rereplic inconclusive, HT1080 IDH1KD tx 7.3µM, KB-3-1 cytotox inconclusive
O=C(Nc1cccn(Cc2c(F)cccc2Cl)c1=O)NC1CCCCC1	KB-V1 cytotox inconclusive, HT1080NT lethal inconclusive, MCF10A rereplic 20.6µM, HT1080 IDH1KD tx inconclusive, KB-3-1 cytotox 2.59µM, SW480 rerep 18.4µM
CCCCCCn1c(SCC(C)C)nc2c1c(=O)[nH]c(=O)n2C	KB-V1 cytotox 10.3µM, KB-3-1 cytotox inconclusive
COc1cccc(-c2cc(C(F)(F)F)n3ncc(C(=O)OC(C)C)c3n2)c1	none (no result: HT1080NT lethal, MCF10A rereplic, HT1080 IDH1KD tx, SW480 rerep)
CC[N+]1=C(C)C(C)(C)c2cc(C)ccc21	HT1080NT lethal inconclusive, MCF10A rereplic inconclusive, HT1080 IDH1KD tx 5.2µM, KB-3-1 cytotox inconclusive
C(=C\c1ccnc2ccccc12)/c1cc2c3c(c1)CCCN3CCC2	none (no result: HT1080NT lethal, MCF10A rereplic, HT1080 IDH1KD tx, SW480 rerep)
Cc1ccc(C)c(NC(=O)CN2CCN(C3CCCCC3)C(=O)C2=O)c1	KB-V1 cytotox inconclusive (no result: HT1080NT lethal, MCF10A rereplic, HT1080 IDH1KD tx, SW480 rerep)
O=C(C[N+]12CCCc3cccc(c31)CCC2)c1ccc2ccc3cccc4ccc1c2c34	KB-3-1 cytotox inconclusive (no result: HT1080NT lethal, MCF10A rereplic, HT1080 IDH1KD tx, SW480 rerep)
O=C1CC(c2cccs2)Cc2nc(NCC3CCCO3)ncc21 (centres undefined)	KB-V1 cytotox 16µM
Cc1cccc2cc(/C=N/NC(=O)CN3CCOCC3)c(Cl)nc12	KB-V1 cytotox 18.4µM
Cc1ccc(NC(=O)Cn2c(=O)n(CCCCC(=O)NCCc3ccc(Cl)cc3)c(=O)c3ccccc32)cc1	none (no result: HT1080NT lethal, MCF10A rereplic, HT1080 IDH1KD tx, SW480 rerep)
CCOP(=O)(OCC)c1nc(/C=C/c2ccccc2)oc1NCc1ccccc1	KB-V1 cytotox inconclusive, MCF10A rereplic inconclusive, KB-3-1 cytotox inconclusive, SW480 rerep 21µM
CC(C)C[C@H](NC(=O)c1nc[nH]c1C(=O)N[C@@H](CCCCNC(=O)OC(C)(C)C)C(=O)OC(C)(C)C)C(=O)OC(C)(C)C	KB-V1 cytotox inconclusive, HT1080NT lethal inconclusive, HT1080 IDH1KD tx inconclusive, KB-3-1 cytotox 16µM, SW480 rerep inconclusive
Cc1nc2sc(C(=O)c3ccccc3)c(N)c2c(C)c1C	KB-V1 cytotox inconclusive
COc1ccccc1N1CCN(C(=O)C2CCN(S(=O)(=O)Cc3ccccc3)CC2)CC1	none (no result: HT1080NT lethal, MCF10A rereplic, HT1080 IDH1KD tx, SW480 rerep)
CC(=O)c1ccc(NC(=O)COc2ccccc2-c2nc(-c3ccc(C)cc3)no2)cc1	none (no result: HT1080NT lethal, MCF10A rereplic, HT1080 IDH1KD tx, SW480 rerep)
COC(=O)c1c[nH]n2c(=O)c(Cc3ccc(F)cc3Cl)c(C)nc12	KB-V1 cytotox 16.4µM, HT1080NT lethal inconclusive, HT1080 IDH1KD tx inconclusive
O=C(CCc1nc(-c2ccccc2F)no1)Nc1cccc(C(F)(F)F)c1	KB-V1 cytotox inconclusive (no result: HT1080NT lethal, MCF10A rereplic, HT1080 IDH1KD tx, SW480 rerep)
COc1ccc(NC(=O)CSc2nnc(-c3cccs3)n2-c2ccccc2)cc1	HT1080NT lethal 23µM, MCF10A rereplic inconclusive, HT1080 IDH1KD tx inconclusive, SW480 rerep inconclusive
Cc1ccc2c(CNC3CCCCC3)c(C(=O)O)n(Cc3ccc(F)cc3)c2c1	KB-3-1 cytotox inconclusive (no result: HT1080NT lethal, MCF10A rereplic, HT1080 IDH1KD tx, SW480 rerep)
COc1cccc(N2CCN(c3ncnc4onc(-c5ccc(Cl)cc5)c34)CC2)c1	none (no result: HT1080NT lethal, MCF10A rereplic, HT1080 IDH1KD tx, SW480 rerep)
CCn1c(=O)c2sccc2n2c(CCC(=O)N3CCN(c4ccc(C(C)=O)cc4)CC3)nnc12	KB-V1 cytotox inconclusive (no result: HT1080NT lethal, MCF10A rereplic, HT1080 IDH1KD tx, SW480 rerep)
Cc1oc(-c2ccc(C(=O)NCCCOC(C)C)cc2)nc1CS(=O)(=O)c1ccccc1	none (no result: HT1080NT lethal, MCF10A rereplic, HT1080 IDH1KD tx, SW480 rerep)
Cc1cc(C)nc(SC2CC(=O)N(c3ccc(C)c(C)c3)C2=O)n1 (centres undefined)	KB-V1 cytotox inconclusive, HT1080NT lethal inconclusive, HT1080 IDH1KD tx 16.4µM, KB-3-1 cytotox inconclusive, SW480 rerep inconclusive
